# Data from PubChem BioAssay (EPA / NIEHS).
# Inconclusive results are not listed. Activity calls are given as the source filed them. The calls were made as follows: active = hit-call score of the fitted dose curve at least 0.9, where 1 is the maximum; inconclusive = response in the unintended direction; inactive = score below 0.9.
# What was measured:
# [1] = target: mouse Cholecystokinin, CCK1 Receptor (CCKA), Cckar (gene 12425) (UniProt O08786); assay: NVS_GPCR_mCCKAPeripheral: NovaScreen (NVS) G Protein-Coupled Receptor Assay for mouse Cholecystokinin, CCK1 Receptor (CCKA) (AID 2283285)
# Summary of the method: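 Chemicals were first screened in duplicate at 25 uM, with those meeting threshold (e.g., 30% inhibition) retested in singleton concentration series to 50 uM maximum. Binding of radioligand to mouse pancreatic membranes was read after 2 h by filtration and scintillation counting.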
# [2] = target: rat Adrenergic, Alpha 1, Non-selective Receptor (Adra1), Adra1a (gene 29412) (UniProt P43140); assay: NVS_GPCR_rAdra1_NonSelective: NovaScreen (NVS) G Protein-Coupled Receptor Assay for rat Adrenergic, Alpha 1, Non-selective Receptor (Adra1) (AID 2283289)
# rat Adrenergic, Alpha 1, Non-selective Receptor (Adra1), Adra1a (gene 29412), sequence (P43140 whole entry, looked up): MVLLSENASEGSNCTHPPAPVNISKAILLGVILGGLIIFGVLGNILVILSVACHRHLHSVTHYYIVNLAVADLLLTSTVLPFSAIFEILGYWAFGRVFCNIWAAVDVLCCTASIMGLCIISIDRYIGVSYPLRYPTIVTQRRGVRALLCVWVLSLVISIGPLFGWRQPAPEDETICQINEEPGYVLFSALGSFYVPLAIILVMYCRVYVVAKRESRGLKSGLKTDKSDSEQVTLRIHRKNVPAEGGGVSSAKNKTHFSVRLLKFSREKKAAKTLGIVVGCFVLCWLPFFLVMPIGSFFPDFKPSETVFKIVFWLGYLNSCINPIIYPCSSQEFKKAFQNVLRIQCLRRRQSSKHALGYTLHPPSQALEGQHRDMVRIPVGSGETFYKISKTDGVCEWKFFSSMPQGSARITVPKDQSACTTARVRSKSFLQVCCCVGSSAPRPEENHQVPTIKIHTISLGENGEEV
# Summary of the method: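 Chemicals first screened in duplicate at 25 uM, then actives tested in concentration series up to 50 uM. Binding measured as displacement of radioligand from rat forebrain membrane receptors, 1 h, filtration with scintillation readout; DMSO baseline.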
# [3] = target: Metabotropic glutamate receptor 1 (Rattus norvegicus) (UniProt P23385); assay: NVS_GPCR_rmMGluR1: NovaScreen (NVS) G Protein-Coupled Receptor Assay for rat Glutamate Metabotropic Receptor 1 (MGluR1) (AID 2283305)
# Summary of the method: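 Binding to native receptor from rat cerebellum extract, measured as displacement of a radioligand (scintillation counting, filter separation) after 1 hour. Compounds tested at 25 uM in duplicate, then titrated to a 50 uM maximum.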
# [4] = target: human Thromboxane A2 Receptor (TXA2), TBXA2R (gene 6915) (UniProt P21731); assay: NVS_GPCR_hTXA2: NovaScreen (NVS) G Protein-Coupled Receptor Assay for human Thromboxane A2 Receptor (TXA2) (AID 2283282);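 also: actives reduce bound radioligand signal relative to DMSO baseline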
# Summary of the method: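 Cell-free radioligand binding on membrane protein from human platelets; radioligand displacement read by filter-based scintillation counting after 1 h. Primary screen in duplicate at 25 uM, actives then run in concentration series; loss of signal versus DMSO.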
# [5] = target: human Vasopressin 1A Receptor (V1A), AVPR1A (gene 552) (UniProt P37288); assay: NVS_GPCR_hV1A: NovaScreen (NVS) G Protein-Coupled Receptor Assay for human Vasopressin 1A Receptor (V1A) (AID 2283284)
# Summary of the method: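 Single-concentration duplicate screen at 25 uM, with concentration-response follow-up (top 50 uM) for actives. The assay measured displacement of a radioligand from human platelet-derived receptor after 1.5 h, detected by filtration and scintillation counting.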
# [6] = target: rat Adrenergic, Alpha 1A Receptor (Adra1A), Adra1a (gene 29412) (UniProt P43140); assay: NVS_GPCR_rAdra1A: NovaScreen (NVS) G Protein-Coupled Receptor Assay for rat Adrenergic, Alpha 1A Receptor (Adra1A) (AID 2283296)
# rat Adrenergic, Alpha 1A Receptor (Adra1A), Adra1a (gene 29412), sequence (P43140 whole entry, looked up): as above
# Summary of the method: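 Filter radiodetection after 1 h competitive binding on CEC-pretreated rat cortical membranes. Duplicate single-point screening at 25 uM; active chemicals retested across concentration series.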
# [7] = target: rat Histamine Receptor (H3), Hrh3 (gene 85268) (UniProt Q9QYN8); assay: NVS_GPCR_rH3: NovaScreen (NVS) G Protein-Coupled Receptor Assay for rat Histamine Receptor (H3) (AID 2283303)
# rat Histamine Receptor (H3), Hrh3 (gene 85268), sequence (Q9QYN8 whole entry, looked up): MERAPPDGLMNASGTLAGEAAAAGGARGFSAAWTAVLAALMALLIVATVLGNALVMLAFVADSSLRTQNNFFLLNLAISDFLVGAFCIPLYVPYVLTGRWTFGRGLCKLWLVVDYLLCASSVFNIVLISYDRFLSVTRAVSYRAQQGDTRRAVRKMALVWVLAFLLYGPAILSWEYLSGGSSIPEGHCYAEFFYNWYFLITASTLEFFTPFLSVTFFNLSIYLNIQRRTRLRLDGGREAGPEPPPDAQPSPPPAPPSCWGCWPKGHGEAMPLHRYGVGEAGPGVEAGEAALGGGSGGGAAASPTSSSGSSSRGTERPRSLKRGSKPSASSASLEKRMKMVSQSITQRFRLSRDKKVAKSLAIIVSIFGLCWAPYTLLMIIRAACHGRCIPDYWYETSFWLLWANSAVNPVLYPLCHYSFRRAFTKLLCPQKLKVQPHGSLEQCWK
# Summary of the method: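 Filter-binding radioligand competition on rat forebrain membranes, 1 h incubation; compounds screened at 25 µM in duplicate and followed in concentration series to 50 µM, loss of bound signal vs DMSO.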
# Adra2b (gene 24174) = Adra2b (gene 24174) (UniProt P19328); assay: NVS_GPCR_rmAdra2B: NovaScreen (NVS) G Protein-Coupled Receptor Assay for hybird cells Adrenergic, Alpha 2B Receptor (Adra2B) (AID 2283306)
# Adra2b (gene 24174), sequence (P19328 whole entry, looked up): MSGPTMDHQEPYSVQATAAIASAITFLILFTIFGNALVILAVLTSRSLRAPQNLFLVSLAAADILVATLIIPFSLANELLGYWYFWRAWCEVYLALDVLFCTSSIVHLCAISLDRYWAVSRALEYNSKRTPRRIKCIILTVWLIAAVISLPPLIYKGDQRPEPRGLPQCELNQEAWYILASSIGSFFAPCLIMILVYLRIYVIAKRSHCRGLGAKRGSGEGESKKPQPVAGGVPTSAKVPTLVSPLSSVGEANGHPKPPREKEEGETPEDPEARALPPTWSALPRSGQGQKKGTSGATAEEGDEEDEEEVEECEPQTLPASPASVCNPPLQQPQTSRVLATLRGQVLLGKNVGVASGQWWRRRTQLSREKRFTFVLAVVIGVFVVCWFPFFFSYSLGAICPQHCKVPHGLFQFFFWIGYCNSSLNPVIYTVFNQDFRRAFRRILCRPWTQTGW
# Summary of the method: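 Compounds screened first at 25 uM in duplicate, with actives followed up in concentration-response; specific radioligand displacement from hybrid neuroglioma/blastoma cell membrane preparations measured by filter scintillation counting after 1 h, normalized to DMSO.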
# [8] = target: rat Serotonin, 5-Hydroxytryptamine Receptor 1 (5HT1), Non-Selective Binding, Htr1a (gene 24473) (UniProt P19327); assay: NVS_GPCR_r5HT1_NonSelective: NovaScreen (NVS) G Protein-Coupled Receptor Assay for rat Serotonin, 5-Hydroxytryptamine Receptor 1 (5HT1), Non-Selective Binding (AID 2283286)
# rat Serotonin, 5-Hydroxytryptamine Receptor 1 (5HT1), Non-Selective Binding, Htr1a (gene 24473), sequence (P19327 whole entry, looked up): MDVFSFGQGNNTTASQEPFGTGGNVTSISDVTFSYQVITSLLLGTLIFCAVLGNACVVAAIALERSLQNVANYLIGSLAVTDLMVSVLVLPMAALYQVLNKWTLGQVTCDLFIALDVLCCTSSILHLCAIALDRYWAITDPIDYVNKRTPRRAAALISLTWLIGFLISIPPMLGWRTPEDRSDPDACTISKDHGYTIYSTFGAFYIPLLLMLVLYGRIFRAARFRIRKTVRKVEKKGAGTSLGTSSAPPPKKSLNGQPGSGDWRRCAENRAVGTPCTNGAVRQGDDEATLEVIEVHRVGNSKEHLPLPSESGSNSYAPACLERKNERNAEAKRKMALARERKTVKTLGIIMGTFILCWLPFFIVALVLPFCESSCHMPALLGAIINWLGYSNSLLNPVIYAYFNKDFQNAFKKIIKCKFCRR
# Summary of the method: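 Binding of a radioligand to rat cortex membranes is read by filtration and scintillation counting after 1 h. Compounds were screened at 25 uM in duplicate. Actives were then titrated to a top of 50 uM. DMSO is the baseline.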
# [9] = tested on: 5-hydroxytryptamine receptor 2C (pig); assay: NVS_GPCR_p5HT2C: NovaScreen (NVS) G Protein-Coupled Receptor Assay for pig Serotonin, 5-Hydroxytryptamine Receptor 2C (5HT2C) (AID 2283288)
# Summary of the method: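 Radioligand displacement on membranes from pig choroid plexus, detected by filter scintillation counting after 1 h. Tested first at a single 25 uM in duplicate, then in concentration-response for actives; DMSO served as baseline.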
# [10] = target: human Opioid Receptor Mu (Opiate Mu), OPRM1 (gene 4988) (UniProt P35372); assay: NVS_GPCR_hOpiate_mu: NovaScreen (NVS) G Protein-Coupled Receptor Assay for human Opioid Receptor Mu (Opiate Mu) (AID 2283290);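 also: hits lower bound tracer signal versus DMSO meaning displacement of the ligand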
# human Opioid Receptor Mu (Opiate Mu), OPRM1 (gene 4988), sequence (P35372 whole entry, looked up): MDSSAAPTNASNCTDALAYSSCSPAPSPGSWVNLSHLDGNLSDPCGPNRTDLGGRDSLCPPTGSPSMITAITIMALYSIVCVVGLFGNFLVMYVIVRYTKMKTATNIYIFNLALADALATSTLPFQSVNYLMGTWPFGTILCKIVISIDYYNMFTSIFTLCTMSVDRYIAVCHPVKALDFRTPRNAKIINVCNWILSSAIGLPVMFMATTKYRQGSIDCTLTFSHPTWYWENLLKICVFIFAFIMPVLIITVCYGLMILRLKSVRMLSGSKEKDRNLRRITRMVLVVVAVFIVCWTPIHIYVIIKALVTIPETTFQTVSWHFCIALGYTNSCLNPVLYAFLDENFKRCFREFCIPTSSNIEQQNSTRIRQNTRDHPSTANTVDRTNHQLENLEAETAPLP
# Summary of the method: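 Cell-free radioligand binding to membranes from CHO cells expressing the receptor; bound tracer measured by filter-based scintillation counting 2.5 hours after dosing. Loss of signal versus DMSO baseline reflects displacement; primary screen at 25 uM in duplicate, actives followed up in concentration series.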
# [11] = target: guinea pig Serotonin, 5-Hydroxytryptamine Receptor 4 (5HT4), HTR4 (gene 100135548) (UniProt O70528); assay: NVS_GPCR_g5HT4: NovaScreen (NVS) G Protein-Coupled Receptor Assay for guinea pig Serotonin, 5-Hydroxytryptamine Receptor 4 (5HT4) (AID 2283294)
# guinea pig Serotonin, 5-Hydroxytryptamine Receptor 4 (5HT4), HTR4 (gene 100135548), sequence (O70528 whole entry, looked up): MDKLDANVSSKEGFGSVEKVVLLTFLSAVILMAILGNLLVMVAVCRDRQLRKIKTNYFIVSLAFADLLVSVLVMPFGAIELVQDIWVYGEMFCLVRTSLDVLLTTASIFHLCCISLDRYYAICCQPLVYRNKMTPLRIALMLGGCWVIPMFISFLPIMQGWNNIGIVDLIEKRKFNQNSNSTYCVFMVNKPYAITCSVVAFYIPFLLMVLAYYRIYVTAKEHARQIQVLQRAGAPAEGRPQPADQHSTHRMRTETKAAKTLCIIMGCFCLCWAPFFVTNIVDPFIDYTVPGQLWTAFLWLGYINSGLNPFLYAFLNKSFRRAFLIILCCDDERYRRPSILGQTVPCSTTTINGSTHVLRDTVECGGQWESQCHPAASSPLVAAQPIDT
# Summary of the method: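 Compounds first screened in duplicate at 25 uM, actives followed up in concentration series. Binding measured as displacement of specific radioligand from guinea pig striatal membranes, 1 h, filter-based scintillation read-out versus DMSO baseline.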
# [12] = target: rat Serotonin, 5-Hydroxytryptamine Receptor (5HT), Non-Selective Binding, Htr1a (gene 24473) (UniProt P19327); assay: NVS_GPCR_r5HT_NonSelective: NovaScreen (NVS) G Protein-Coupled Receptor Assay for rat Serotonin, 5-Hydroxytryptamine Receptor (5HT), Non-Selective Binding (AID 2283295)
# rat Serotonin, 5-Hydroxytryptamine Receptor (5HT), Non-Selective Binding, Htr1a (gene 24473), sequence (P19327 whole entry, looked up): as the sequence (P19327 whole entry, looked up) above
# Summary of the method: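 Rat cortex membrane preparation incubated 1 h with radioligand and test chemical; bound radioactivity counted after filtration. Screening began in duplicate at 25 uM with concentration-series follow-up; fitting relative to DMSO.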
# [13] = tested on: rat Adrenergic, Alpha 1B Receptor (Adra1B), gene 24173; assay: NVS_GPCR_rAdra1B: NovaScreen (NVS) G Protein-Coupled Receptor Assay for rat Adrenergic, Alpha 1B Receptor (Adra1B) (AID 2283297)
# Summary of the method: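 Filter-binding radioligand competition on membranes from rat liver, read after 1 h by scintillation counting. Single-concentration duplicate screen at 25 uM, followed by concentration-response on actives, normalised to DMSO.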
# [14] = target: rat Adrenergic Receptor, Alpha 2 (Adra2), Non-selective Binding, Adra2a (gene 25083) (UniProt P22909); assay: NVS_GPCR_rAdra2_NonSelective: NovaScreen (NVS) G Protein-Coupled Receptor Assay for rat Adrenergic Receptor, Alpha 2 (Adra2), Non-selective Binding (AID 2283299)
# rat Adrenergic Receptor, Alpha 2 (Adra2), Non-selective Binding, Adra2a (gene 25083), sequence (P22909 whole entry, looked up): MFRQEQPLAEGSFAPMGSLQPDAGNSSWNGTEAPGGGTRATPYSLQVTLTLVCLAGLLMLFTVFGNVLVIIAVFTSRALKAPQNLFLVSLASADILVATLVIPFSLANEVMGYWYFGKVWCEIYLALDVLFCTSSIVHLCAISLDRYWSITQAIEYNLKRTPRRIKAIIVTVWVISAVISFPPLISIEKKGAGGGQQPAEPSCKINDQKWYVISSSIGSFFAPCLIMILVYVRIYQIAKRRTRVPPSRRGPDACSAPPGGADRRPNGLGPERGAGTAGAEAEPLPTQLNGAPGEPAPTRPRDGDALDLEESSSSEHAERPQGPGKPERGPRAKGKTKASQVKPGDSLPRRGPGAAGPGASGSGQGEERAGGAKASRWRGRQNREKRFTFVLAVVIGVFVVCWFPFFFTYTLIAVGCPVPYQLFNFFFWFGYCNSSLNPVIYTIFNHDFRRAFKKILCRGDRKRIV
# Summary of the method: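 Filter-based scintillation counting of radioligand binding to rat cortical membrane receptors, measured 1.25 hours post-dosing; loss of signal versus DMSO indicates displacement. Initial single-concentration duplicate at 25 uM, then concentration series.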
# [15] = target: rat Adrenergic Receptor, Beta (Adrb), Non-selective Binding, Adrb1 (gene 24925) (UniProt P18090); assay: NVS_GPCR_rAdrb_NonSelective: NovaScreen (NVS) G Protein-Coupled Receptor Assay for rat Adrenergic Receptor, Beta (Adrb), Non-selective Binding (AID 2283298)
# Summary of the method: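 Rat cortical membranes incubated 1 h with beta-adrenergic radioligand and test chemical; bound ligand measured by filtration and scintillation counting. Screen at 25 uM duplicate, then concentration series with 50 uM maximum; loss of signal versus DMSO.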
# [16] = target: rat Gamma-Aminobutyric Acid Type B Receptor (GABBR), Gabbr1 (gene 81657) (UniProt Q9Z0U4); assay: NVS_GPCR_rGABBR: NovaScreen (NVS) G Protein-Coupled Receptor Assay for rat Gamma-Aminobutyric Acid Type B Receptor (GABBR) (AID 2283301)
# rat Gamma-Aminobutyric Acid Type B Receptor (GABBR), Gabbr1 (gene 81657), sequence (Q9Z0U4 whole entry, looked up): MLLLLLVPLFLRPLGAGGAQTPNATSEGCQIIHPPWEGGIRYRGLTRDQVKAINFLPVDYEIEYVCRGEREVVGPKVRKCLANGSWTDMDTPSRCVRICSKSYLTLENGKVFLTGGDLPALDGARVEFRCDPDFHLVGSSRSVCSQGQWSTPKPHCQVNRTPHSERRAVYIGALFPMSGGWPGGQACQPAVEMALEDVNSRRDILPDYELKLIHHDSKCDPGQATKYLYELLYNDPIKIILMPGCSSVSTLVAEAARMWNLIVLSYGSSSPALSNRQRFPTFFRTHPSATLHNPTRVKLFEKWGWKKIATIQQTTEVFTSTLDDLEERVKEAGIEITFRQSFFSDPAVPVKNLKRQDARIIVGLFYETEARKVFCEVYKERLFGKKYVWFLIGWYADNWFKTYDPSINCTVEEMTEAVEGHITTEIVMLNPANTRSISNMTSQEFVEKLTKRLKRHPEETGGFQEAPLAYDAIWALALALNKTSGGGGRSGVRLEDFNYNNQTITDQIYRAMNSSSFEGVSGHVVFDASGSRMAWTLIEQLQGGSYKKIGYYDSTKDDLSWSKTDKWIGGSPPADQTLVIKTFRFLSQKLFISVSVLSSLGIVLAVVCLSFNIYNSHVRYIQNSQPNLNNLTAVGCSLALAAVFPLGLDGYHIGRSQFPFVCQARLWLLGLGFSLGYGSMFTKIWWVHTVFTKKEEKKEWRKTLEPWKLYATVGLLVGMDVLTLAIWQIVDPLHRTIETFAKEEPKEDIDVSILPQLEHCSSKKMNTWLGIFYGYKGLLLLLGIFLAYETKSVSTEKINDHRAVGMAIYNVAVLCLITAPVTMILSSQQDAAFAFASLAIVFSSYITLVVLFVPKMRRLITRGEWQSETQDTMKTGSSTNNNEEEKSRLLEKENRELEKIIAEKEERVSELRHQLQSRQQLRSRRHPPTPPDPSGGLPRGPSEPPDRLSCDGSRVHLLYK
# Summary of the method: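 Rat cortical membrane preparation, competitive radioligand binding for 1 h with filtration and scintillation readout. Actives from duplicate single-point 25 uM screening proceeded to concentration series with 50 uM top concentration.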
# [17] = target: mouse Cholecystokinin, CCK2 Receptor (CCKB), Cckbr (gene 12426) (UniProt P56481); assay: NVS_GPCR_mCKKBCentral: NovaScreen (NVS) G Protein-Coupled Receptor Assay for mouse Cholecystokinin, CCK2 Receptor (CCKB) (AID 2283293)
# Summary of the method: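 Mouse forebrain membrane preparation incubated 2 h with chemical and radioligand; bound radioactivity counted after filtration. Single-concentration duplicate screen at 25 uM, then concentration series to 50 uM max for hits, DMSO as baseline.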
# [18] = target: guinea pig Bradykinin Receptor B2 (BK2), BDKRB2 (gene 100135486) (UniProt O70526); assay: NVS_GPCR_gBK2: NovaScreen (NVS) G Protein-Coupled Receptor Assay for guinea pig Bradykinin Receptor B2 (BK2) (AID 2283292)
# Summary of the method: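 Guinea pig ileum membrane preparation incubated 1 h with radioligand and test chemical; bound counts measured after filtration. Primary duplicate screening at 25 uM, then singleton concentration series with a 50 uM top dose; DMSO as baseline.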
smiles,measurement,setting,value
Cc1cc(F)ccc1-c1cc(N2CC[C@@H](O)[C@H]2CO)ncc1N(C)C(=O)C(C)(C)c1cc(C(F)(F)F)cc(C(F)(F)F)c1,AC50,[1],4.08 µM (active)
same,AC50,[2],20.4 µM (active)
same,AC50,[3],8.39 µM (active)
CCCCCCCCOc1ccc(C(=O)c2ccccc2)c(O)c1,AC50,[4],25 µM (active)
c1ccc(C[n+]2cccc3ccccc32)cc1,outcome,[5],inactive
same,AC50,[2],11.7 µM (active)
same,AC50,[6],11 µM (active)
same,outcome,[7],inactive
same,AC50,Adra2b (gene 24174),12.2 µM (active)
NCc1cccc(C2CCN(C(=O)c3ccc(C#Cc4ccccc4F)o3)CC2)c1,AC50,[1],13.6 µM (active)
same,AC50,[8],4.96 µM (active)
same,AC50,[9],8.02 µM (active)
same,AC50,[2],21.5 µM (active)
same,AC50,[10],2.56 µM (active)
same,AC50,[11],17.6 µM (active)
same,AC50,[12],14.8 µM (active)
same,outcome,[6],inactive
same,AC50,[13],25 µM (active)
same,AC50,[14],14.4 µM (active)
same,AC50,Adra2b (gene 24174),13.3 µM (active)
CCCCCCCCN(C)CCCCCCCC,outcome,[15],inactive
CC[C@H](NC(=O)c1cc(F)ccc1NS(=O)(=O)c1cccc2cccnc12)c1ccccc1,outcome,[10],inactive
same,outcome,[15],inactive
CCCCOC(=O)c1ccc(O)cc1,AC50,[9],25 µM (active)
same,outcome,[13],inactive
O=C1c2ccccc2C(=O)N1CCc1noc(-c2ccc(CN3CCCCCC3)s2)n1,AC50,[2],9.19 µM (active)
same,AC50,[11],4 µM (active)
same,outcome,[12],inactive
same,AC50,[6],5.59 µM (active)
same,AC50,[7],16.8 µM (active)
same,AC50,Adra2b (gene 24174),3.3 µM (active)
O=C1CCC(C2CCCCC2)CC1,outcome,Adra2b (gene 24174),inactive
CCCCCCCCOC(=O)c1cc(O)c(O)c(O)c1,AC50,[10],18 µM (active)
Clc1cc(Cl)c2c(c1)N=C1CCCCCN1C2,AC50,[2],6.44 µM (active)
same,AC50,[11],5.45 µM (active)
same,AC50,[6],3.54 µM (active)
same,AC50,[13],5.42 µM (active)
same,AC50,[14],1.57 µM (active)
same,AC50,Adra2b (gene 24174),5.33 µM (active)
CC(C)(C)c1cc(/C=C2\SC(N)=NC2=O)cc(C(C)(C)C)c1O,outcome,[9],inactive
O=C(O)Cc1cc(I)c(Oc2ccc(O)c(I)c2)c(I)c1,outcome,[16],inactive
c1ccc2n[nH]nc2c1,outcome,[9],inactive
CCCC(=O)OCCC(C)C,outcome,[17],inactive
O=c1ccc2ccccc2o1,outcome,[9],inactive
Clc1ccccc1C(c1ccccc1)(c1ccccc1)n1ccnc1,outcome,[10],inactive
Oc1ccc2ccccc2c1,AC50,[9],9.86 µM (active)
COc1cc(C(=O)NC2CCN(C)CC2)ccc1Nc1ncc2c(n1)N(C1CCCC1)CC(F)(F)C(=O)N2C,outcome,[8],inactive
same,AC50,[9],3.34 µM (active)
same,AC50,[2],3.85 µM (active)
same,AC50,[10],17.4 µM (active)
same,AC50,[18],2.81 µM (active)
same,AC50,[11],8.4 µM (active)
same,outcome,[12],inactive
same,AC50,[6],7.27 µM (active)
same,AC50,[13],15.5 µM (active)
same,AC50,[7],3.19 µM (active)
same,AC50,Adra2b (gene 24174),18.8 µM (active)
O=c1c(-c2ccc(O)cc2)coc2cc(O)cc(O)c12,outcome,[2],inactive
O=C(O)c1ccccc1-n1cc(C(=O)O)c(=O)c2cc(Nc3c(F)cc(F)cc3Cl)c(Cl)cc21,outcome,[17],inactive
Cc1ncc(CO)c(CO)c1O,outcome,[16],inactive
C[C@]12CC[C@@H]3c4ccc(O)cc4CC[C@H]3[C@@H]1CCC2=O,outcome,[11],inactive
COc1cccc([C@H](O)C2CCN(CCc3ccc(F)cc3)CC2)c1OC,AC50,[8],25 µM (active)
same,AC50,[10],12.6 µM (active)
same,AC50,[11],25 µM (active)
same,AC50,[12],5.58 µM (active)
same,AC50,[13],0.26 µM (active)
same,AC50,[14],1.58 µM (active)
same,outcome,[16],inactive
same,AC50,Adra2b (gene 24174),1.85 µM (active)
COc1ccc2cc(S(=O)(=O)N[C@H](CC(=O)N[C@H](Cc3ccc(CN4[C@H](C)CCC[C@@H]4C)cc3)C(=O)N(C)C(C)C)c3ccc4c(c3)OCO4)ccc2c1,AC50,[2],15.7 µM (active)
same,AC50,[10],8.69 µM (active)
same,AC50,[18],13.8 µM (active)
same,AC50,[11],16.8 µM (active)
same,outcome,[12],inactive
same,outcome,[6],inactive
same,AC50,[13],23.9 µM (active)
same,AC50,[14],23.9 µM (active)
same,AC50,Adra2b (gene 24174),11.1 µM (active)
